Measured values: PubChem BioAssay (NCATS)
Results filed as inconclusive are left out. Where a call stands in place of a potency, no number is given. Activity calls are given as the source filed them. Calls come from the whole dose curve; as a rule, active = well fitted curve in the direction sought with a large enough effect; inconclusive = small, poorly fitted or top-dose-only effect, or another doubt; inactive = no such curve, though single readings can be large; an effect the other way counts as inactive or inconclusive.

Experiments:
[1] = molecular target: Glutathione peroxidase 1 (Homo sapiens) (UniProt P07203); experiment: Primary qHTS Assay for Inhibitors of Recombinant Selenoprotein Glutathione Peroxidase 1 (GPX1) (AID 1845191); details: recombinant GPX1, GR-coupled NADPH fluorescence, 15 min; series mostly up to 48.8 µM; note: nearly all actives have a fitted effect of over 65% in size
Sequence of Glutathione peroxidase 1 (Homo sapiens) (P07203 whole entry, looked up): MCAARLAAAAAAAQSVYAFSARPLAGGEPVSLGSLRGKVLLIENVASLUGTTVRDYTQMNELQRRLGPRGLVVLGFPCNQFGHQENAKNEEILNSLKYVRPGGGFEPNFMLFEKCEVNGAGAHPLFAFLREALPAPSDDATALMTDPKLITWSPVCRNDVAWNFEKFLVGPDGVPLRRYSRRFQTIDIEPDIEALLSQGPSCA
Method in brief: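 NADPH consumption tracked by fluorescence at 340/450 nm between t=0 and t=15 min, room temperature. Final mix: 10 nM GPX1, 100 nM glutathione reductase, 1 mM GSH, 0.5 mM NADPH, 0.5 mM cumene hydroperoxide, 0.01% BSA; 30 min compound–enzyme preincubation.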

[2] = molecular target: Phospholipid hydroperoxide glutathione peroxidase GPX4 (Homo sapiens) (UniProt P36969); experiment: Primary qHTS Assay for Inhibitors of Recombinant Selenoprotein Glutathione Peroxidase 4 (GPX4) (AID 1845192); details: recombinant GPX4, GR-coupled NADPH fluorescence, 15 min; series mostly up to 50 µM; note: nearly all actives have a fitted effect of over 65% in size
Sequence of Phospholipid hydroperoxide glutathione peroxidase GPX4 (Homo sapiens) (P36969 whole entry, looked up): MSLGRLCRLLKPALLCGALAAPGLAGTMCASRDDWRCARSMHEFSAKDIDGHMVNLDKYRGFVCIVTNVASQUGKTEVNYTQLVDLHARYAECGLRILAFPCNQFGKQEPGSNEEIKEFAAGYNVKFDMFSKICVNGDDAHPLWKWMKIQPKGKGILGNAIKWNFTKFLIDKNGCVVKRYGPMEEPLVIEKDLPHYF
Method in brief: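 NADPH consumption followed by fluorescence at 340/450 nm, t=0 and after 15 min at room temperature. Reaction started with cumene hydroperoxide (0.5 mM final) after 30 min compound–GPX4 preincubation; final 200 nM GPX4, 100 nM GR, 1 mM GSH, 0.5 mM NADPH.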

[3] = qHTS profiling for inhibitors of Plasmodium falciparum proliferation (AID 504749); note: nearly all actives have a fitted effect of over 60% in size; note: potency is the fitted concentration of half-maximal effect; details: P. falciparum in erythrocytes, SYBR Green DNA, 72 h
Method in brief: (§1)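 SYBR Green fluorescence of parasite DNA, read after lysis and overnight dark incubation, measured growth over 72 h in erythrocyte culture at 0.3% parasitemia and 2.5% hematocrit. Data normalised to DMSO and 0.29 uM artemisinin, with plate-drift correction.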

3D7 = experiment: as above; details: P. falciparum in erythrocytes, SYBR Green DNA, 72 h; series mostly up to 28.7 µM
Method in brief: as §1

7G8 = experiment: as above; details: P. falciparum in erythrocytes, SYBR Green DNA, 72 h; series mostly up to 28.7 µM
Method in brief: as §1

AA1029 = experiment: as above; details: P. falciparum in erythrocytes, SYBR Green DNA, 72 h; series mostly up to 28.7 µM
Method in brief: as §1

AS120 = experiment: as above; details: P. falciparum in erythrocytes, SYBR Green DNA, 72 h; series mostly up to 28.7 µM
Method in brief: as §1

ATS189 = experiment: as above; details: P. falciparum in erythrocytes, SYBR Green DNA, 72 h; series mostly up to 28.7 µM
Method in brief: as §1

ATS95 = experiment: as above; details: P. falciparum in erythrocytes, SYBR Green DNA, 72 h; series mostly up to 28.7 µM
Method in brief: as §1

C2A = experiment: as above; details: P. falciparum in erythrocytes, SYBR Green DNA, 72 h; series mostly up to 28.7 µM
Method in brief: as §1

CP185 = experiment: as above; details: P. falciparum in erythrocytes, SYBR Green DNA, 72 h; series mostly up to 28.7 µM
Method in brief: as §1

CP191 = experiment: as above; details: P. falciparum in erythrocytes, SYBR Green DNA, 72 h; series mostly up to 28.7 µM
Method in brief: as §1

[4] = molecular target: Metallo-beta-lactamase type 2 (Klebsiella pneumoniae) (UniProt C7C422); experiment: qHTS to identify inhibitors of the New Delhi Metallo-beta-lactamase (NDM): assay validation screen against the NCATS LOPAC Collection (AID 1794843); details: NDM-1 enzyme, nitrocefin hydrolysis, absorbance 485 nm; series mostly up to 38.4 µM;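 note: nitrocefin turnover by NDM-1 measured as 485 nm absorbance at plateau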
Sequence of Metallo-beta-lactamase type 2 (Klebsiella pneumoniae) (C7C422 whole entry, looked up): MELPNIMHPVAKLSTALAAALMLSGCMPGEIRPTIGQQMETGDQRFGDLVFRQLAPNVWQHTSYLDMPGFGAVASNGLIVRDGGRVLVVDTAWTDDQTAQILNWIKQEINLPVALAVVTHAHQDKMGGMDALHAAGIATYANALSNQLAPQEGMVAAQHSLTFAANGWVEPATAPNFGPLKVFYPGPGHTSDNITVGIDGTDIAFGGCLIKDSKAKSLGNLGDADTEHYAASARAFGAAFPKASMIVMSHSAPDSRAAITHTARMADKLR
Method in brief: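 NDM-1 at 2 nM final in 50 mM HEPES pH 7.0 with 1 uM ZnSO4 and 0.01% Tween20 was preincubated with library compounds in DMSO. Nitrocefin (50 uM stock) was then added, and absorbance at 485 nm was read at the kinetic plateau.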

[5] = at 28.7 µM (top of the series), parasite line A
[6] = at 28.7 µM (top of the series), parasite line B
[7] = at 12.8 µM (top of the series), parasite line A

Structure (SMILES) | Potency [1] | outcome [2] | activity, negative = inhibition [3, 5] | activity, negative = inhibition [3, 6] | Potency (3D7) | Potency (7G8) | Potency (AA1029) | Potency (AS120) | Potency (ATS189) | Potency (ATS95) | Potency (C2A) | Potency (CP185) | Potency (CP191) | Potency [4] | activity, negative = inhibition [3, 7] | activity, negative = inhibition ([3]; at 12.8 µM (top of the series), parasite line B) | Potency ([3]; parasite line A) | Potency ([3]; parasite line B)
CCCCOCCOCCOCc1cc2c(cc1CCC)OCO2 | inactive | inactive | 4.14% (inactive) | 5.71% (inactive) | inactive | inactive | inactive | inactive | inactive | inactive | inactive | inactive | inactive | – | – | – | – | –
NC(Cc1ccc(Cl)cc1)C(=O)O (stereo not drawn) | inactive | inactive | 17.3% (inactive) | 7.34% (inactive) | inactive | – | inactive | inactive | inactive | inactive | inactive | inactive | inactive | inactive | – | – | – | –
CN1CCN(C2=Nc3ccccc3Oc3ccc(Cl)cc32)CC1 | inactive | inactive | – | – | inactive | – | inactive | inactive | inactive | inactive | inactive | inactive | inactive | inactive | 4.87% (inactive) | -8.95% (inactive) | – | –
c1cc(CN2CCCCC2)cc(OCCCNc2nc3ccccc3s2)c1 | inactive | inactive | – | – | – | 6.31 µM (active) | – | 5.01 µM (active) | – | 7.94 µM (active) | – | – | – | inactive | – | – | – | –
Fc1ccc(C(c2ccc(F)cc2)N2CCN(C/C=C/c3ccccc3)CC2)cc1 | inactive | inactive | – | – | – | 4.47 µM (active) | – | 10 µM (active) | – | – | – | – | – | inactive | – | – | – | –
C[n+]1cc2c3c(ccc2c2ccc4cc5c(cc4c21)OCO5)OCO3 | inactive | inactive | -18.2% (inactive) | -15.2% (inactive) | – | – | inactive | inactive | – | inactive | inactive | inactive | – | inactive | – | – | – | –
C#CCN(C)CCCOc1ccc(Cl)cc1Cl | inactive | inactive | 6.5% (inactive) | 12.2% (inactive) | inactive | – | inactive | inactive | inactive | inactive | inactive | inactive | inactive | inactive | – | – | – | –
COCCCC/C(=N\OCCN)c1ccc(C(F)(F)F)cc1 | inactive | inactive | -21.1% (inactive) | – | inactive | 10 µM (active) | – | – | inactive | – | – | – | – | inactive | – | – | – | –
CC(C)[N+](C)(CCOC(=O)C1c2ccccc2Oc2ccccc21)C(C)C | inactive | inactive | – | – | – | – | – | – | – | – | – | inactive | – | inactive | – | – | – | –
CCCCNc1ccc(C(=O)OCCN(C)C)cc1 | inactive | inactive | – | – | inactive | inactive | inactive | inactive | – | inactive | inactive | inactive | inactive | inactive | 20% (inactive) | – | – | –
NC(=Nc1ccccc1)Nc1ccccc1 | inactive | inactive | -14.1% (inactive) | -13.7% (inactive) | inactive | – | inactive | inactive | inactive | inactive | inactive | inactive | inactive | – | – | – | – | –
COCCOC(=O)C1=C(C)NC(C)=C(C(=O)OC(C)C)C1c1cccc([N+](=O)[O-])c1 (stereo not drawn) | inactive | inactive | – | – | – | 11.2 µM (active) | – | 7.94 µM (active) | – | – | inactive | – | – | inactive | – | – | – | –
CCCCCCCC/C=C\CCCCCCCC(=O)NCc1ccc(O)c(OC)c1 | inactive | inactive | – | – | – | – | – | – | 8.91 µM (active) | – | – | 11.2 µM (active) | 12.6 µM (active) | inactive | – | – | 7.08 µM (active) | –
CC(C)NNC(=O)c1ccncc1 | inactive | inactive | -11.8% (inactive) | – | inactive | inactive | 7.94 µM (active) | inactive | inactive | – | inactive | inactive | 4.47 µM (active) | inactive | – | – | – | –
O=C(CCCN1CCC(O)(c2cccc(C(F)(F)F)c2)CC1)c1ccc(F)cc1 | inactive | inactive | – | – | – | 3.98 µM (active) | 7.08 µM (active) | 7.94 µM (active) | 8.91 µM (active) | 10 µM (active) | 11.2 µM (active) | – | 7.94 µM (active) | inactive | – | – | 8.91 µM (active) | 8.91 µM (active)
c1ccc2c(c1)CCCC2C1=NCCN1 (stereo not drawn) | inactive | inactive | – | – | – | – | – | – | – | – | – | – | – | – | – | – | – | –
CCCCNc1c(C(=O)OCC)c(C)nc2c1cnn2CC | inactive | inactive | 2.9% (inactive) | -6.97% (inactive) | inactive | – | inactive | – | inactive | inactive | inactive | inactive | inactive | inactive | – | – | – | –
COc1ccc(CCN(C)CCCC(C#N)(c2cc(OC)c(OC)c(OC)c2)C(C)C)cc1OC (stereo not drawn) | inactive | inactive | – | – | – | 10 µM (active) | – | – | – | – | – | – | – | inactive | – | – | – | –
C[C@]12CCC(=O)C=C1CC[C@@H]1[C@@H]2CC[C@@]2(C)[C@H]1CC[C@]2(O)C(=O)CO | inactive | inactive | -9.28% (inactive) | 20.5% (inactive) | inactive | – | inactive | inactive | inactive | inactive | inactive | inactive | inactive | inactive | – | – | – | –
Cc1ccc(/C(=C\CN2CCCC2)c2ccccn2)cc1 | inactive | inactive | – | – | – | – | – | – | – | – | – | – | – | – | – | – | – | –
CN1CCN(CC(=O)N2c3ccccc3C(=O)Nc3cccnc32)CC1 | inactive | inactive [at 4.52 µM] | -7.56% (inactive) | -8.28% (inactive) | inactive | inactive | inactive | inactive | inactive | inactive | inactive | inactive | inactive | – | – | – | – | –
CCN(CC)CCOCCOC(=O)C1(c2ccccc2)CCCC1 | inactive | inactive | – | – | – | 1.78 µM (active) | inactive | 12.6 µM (active) | 7.08 µM (active) | 11.2 µM (active) | – | inactive | 7.94 µM (active) | – | – | – | – | –
O=C1CC2(CCCC2)CC(=O)N1CCCCN1CCN(c2ncccn2)CC1 | inactive | inactive | 11.6% (inactive) | 9.29% (inactive) | inactive | – | inactive | inactive | inactive | inactive | inactive | inactive | inactive | inactive | – | – | – | –
